# Results: PubChem BioAssay
# Values without a mark were called inactive. The source made the active and inactive calls.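 How the source made its calls, unless noted: active means growth inhibition above 50% at the single 2 µM test dose, taken to imply half-maximal potency below 2 µM; inactive means the rest.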
# Experiment: antimalarial activity against Dd2 strain (AID 2302);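 further: 0% = DMSO untreated growth and 100% = chloroquine plus artemisinin killed control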
# Details: P. falciparum Dd2 in RBCs, LDH growth readout, 72 h; at 2 µM; stronger effect = higher value
row,Structure (SMILES),growth inhibition
1,Nc1nc(N)c2c(ccn2Cc2cc3c(cc2Cl)OCO3)n1,11%
2,O=C(Nc1ccc(S(=O)(=O)NCCCN2CCOCC2)cc1)c1cc(-c2ccccc2)n[nH]1,29%
3,Cn1nc(-c2cccc(CN[C@@H]3CCc4ccc(O)cc43)c2)c2cnc(NCCCN3CCCC3)nc21,-2%
4,CCOc1ccc2c(NN=Cc3c4ccccc4cc4ccccc34)cc(C)nc2c1,94% (active)
5,Cc1[nH]c(C)c([N+](=O)[O-])c(=O)c1-c1ccc(Oc2ccccc2)cc1,97% (active)
6,O=C(Cc1cnc[nH]1)Nc1cccc(-c2ccc(-c3nc4ccc(C(F)(F)F)cc4[nH]3)cc2)c1,99% (active)
7,O=C(CCc1cnc[nH]1)Nc1cccc(-c2cccc(-c3nc4ccc(C(F)(F)F)cc4[nH]3)c2)c1,99% (active)
8,Cc1[nH]c(C)c(-c2cccc(-c3ccc(OC(F)(F)F)cc3)c2)c(=O)c1Br,96% (active)
9,FC(F)(F)c1cccc2c(NN=Cc3ccccc3)ccnc12,90% (active)
10,Cc1ccc(-n2c(=O)c3c(n4c(SC(C)C)nnc24)-c2ccccc2CC32CCCCC2)cc1,88% (active)
11,Cc1cccc(-c2nc3[nH]c(=O)cc(NC(=O)C(C)C)n3n2)c1,93% (active)
12,Cc1noc(-c2ccc(N3CCC(C(=O)N4CCN(C(C)C)CC4)CC3)cc2)n1,-2%
13,Cc1ccc(NC(=S)N2CCCN(CCCCCNC(=O)/C=C/c3ccc(Cl)c(Cl)c3)CC2)cc1Cl,5%
14,Cc1cc(NC(=O)c2cccs2)ccc1OC1CCN(Cc2ccc(C#N)cc2)CC1,92% (active)
15,CN(CCCNC(=S)NC12CC3CC(CC(C3)C1)C2)CCCNc1ccnc2cc(Cl)ccc12,98% (active)
16,Cc1cc(C(=O)Nc2ccc3c(c2)CCN3C2CCN(Cc3cccc4cc[nH]c34)C2)no1 (stereo not given),96% (active)
17,CC(C)CCNCc1ccc(OCc2cccc(C(=O)Nc3ccccc3)c2)c(I)c1,59% (active)
18,Cc1nc2nc(N)nc(N)c2c(C)c1Cc1c(Cl)cccc1Cl,5%
19,CC(=O)Nc1ccc(C(=O)Nc2cccc(-c3ccc(-c4nc5ccc(C(F)(F)F)cc5[nH]4)cc3)c2)cn1,100% (active)
20,CC1(C)N=C(N)N=C(N)N1OCc1cc2ccccc2cc1CON1C(N)=NC(N)=NC1(C)C,51% (active)

row,Structure (SMILES),growth inhibition
1,Cc1cccc(CNc2nc(C)cc(NCCC(=O)NCCOc3ccccc3)n2)c1,14%
2,COc1cc2nc(SCCCC#N)n(C3CCCCCC3)c(=N)c2cc1OC,9%
3,COc1ccc(-c2cccc(NC(=O)c3cccc(C#N)c3)c2)cc1CN(C)CCO,30%
4,N#Cc1cccc(CNC(=O)c2cccc(Nc3ccnc4ccc(F)cc34)c2)c1,26%
5,O=C(c1cc2c(s1)-c1cccc(Cl)c1SC2)N1CCN(c2ccncc2)CC1,36%
6,O=C(Nc1ccc(C(=O)OCC2CCCCC2)cc1)N[C@@H](Cc1ccc(O)cc1)C(=O)NC1CCN(Cc2ccc(O)cc2)C1 (stereo not given in full),-4%
7,CCCC/C=C(\Cl)c1ccc(O)c2c1C[C@H]1C[C@H]3[C@H](N(C)C)C(=O)C(C(N)=O)=C(O)[C@@]3(O)C(=O)C1=C2O,98% (active)
8,CCC[C@@H]([C@@H](CC(C)C)C(=O)N[C@@H](CCCNc1nccc(C(F)(F)F)n1)C(=O)Nc1nccs1)N(O)C=O,98% (active)
9,CCc1cc(NC2CCN(C)CC2)nc(Nc2cccc(OC)c2)n1,37%
10,COCCNCc1cccc(-c2ccc3c(Nc4ccc(F)cc4Cl)ccnc3c2)c1,100% (active)
11,O=C(/C=C/c1ccc(Cl)c(Cl)c1)NCCCCCN1CCC(c2c[nH]c3ccccc23)CC1,7%
12,O=C(C=Cc1ccc(Cl)c(Cl)c1)NCCCCCN1CCCC(CCCNC(=O)c2cccs2)C1 (stereo not given),0%
13,CO/C(=C\C=C\c1cc2cc(Cl)c(Cl)cc2[nH]1)C(=O)NCCCN1CCN(c2cccc(OC)c2)CC1,93% (active)
14,CCOC(=O)NCC(=O)Nc1cccc(-c2cccc(-c3nc4c(C)cccc4[nH]3)c2)c1,35%
15,CCN(CCCN1CCCCC1)c1cc(C)nc(Nc2ccc(C)cc2C)n1,35%
16,COc1ccc2nccc([C@@H](O)CN3CCC(NCCNc4ccccn4)CC3)c2c1,14%
17,CN1CCN(c2ccc(Cl)cc2NC(=O)C2COc3ccccc3O2)CC1 (stereo not given),44%
18,COc1ccc(Nc2nccc(NCCNC(=O)Nc3ccccc3F)n2)cc1,4%
19,Cc1noc(C)c1C(=O)N1CCc2cc3nccc(N4CCN5CCC[C@H]5C4)c3cc21,9%
20,O=C(N1CCN(c2ccc(C(F)(F)F)cc2[N+](=O)[O-])CC1)C(Cl)(Cl)Cl,99% (active)

# Experiment: HepG2 cytotoxicity, primary screen, cytotoxicity control for P. falciparum antimalarial project, cell-based, ATP luminescence (AID 2303;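 active means inhibition above 50%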;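 further: 0% = DMSO wells and 100% = digitonin-killed cells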)
# Details: HepG2 viability, 24-48 h, at 10 µM, stronger effect = higher value
row,Structure (SMILES),inhibition
1,Nc1nc(N)c2c(ccn2Cc2cc3c(cc2Cl)OCO3)n1,67% (active)
2,O=C(Nc1ccc(S(=O)(=O)NCCCN2CCOCC2)cc1)c1cc(-c2ccccc2)n[nH]1,16%
3,Cn1nc(-c2cccc(CN[C@@H]3CCc4ccc(O)cc43)c2)c2cnc(NCCCN3CCCC3)nc21,9%
4,CCOc1ccc2c(NN=Cc3c4ccccc4cc4ccccc34)cc(C)nc2c1,-4%
5,Cc1[nH]c(C)c([N+](=O)[O-])c(=O)c1-c1ccc(Oc2ccccc2)cc1,11%
6,O=C(Cc1cnc[nH]1)Nc1cccc(-c2ccc(-c3nc4ccc(C(F)(F)F)cc4[nH]3)cc2)c1,10%
7,O=C(CCc1cnc[nH]1)Nc1cccc(-c2cccc(-c3nc4ccc(C(F)(F)F)cc4[nH]3)c2)c1,17%
8,Cc1[nH]c(C)c(-c2cccc(-c3ccc(OC(F)(F)F)cc3)c2)c(=O)c1Br,45%
9,FC(F)(F)c1cccc2c(NN=Cc3ccccc3)ccnc12,10%
10,Cc1ccc(-n2c(=O)c3c(n4c(SC(C)C)nnc24)-c2ccccc2CC32CCCCC2)cc1,8%
11,Cc1cccc(-c2nc3[nH]c(=O)cc(NC(=O)C(C)C)n3n2)c1,-12%
12,Cc1noc(-c2ccc(N3CCC(C(=O)N4CCN(C(C)C)CC4)CC3)cc2)n1,-12%
13,Cc1ccc(NC(=S)N2CCCN(CCCCCNC(=O)/C=C/c3ccc(Cl)c(Cl)c3)CC2)cc1Cl,14%
14,Cc1cc(NC(=O)c2cccs2)ccc1OC1CCN(Cc2ccc(C#N)cc2)CC1,34%
15,CN(CCCNC(=S)NC12CC3CC(CC(C3)C1)C2)CCCNc1ccnc2cc(Cl)ccc12,73% (active)
16,Cc1cc(C(=O)Nc2ccc3c(c2)CCN3C2CCN(Cc3cccc4cc[nH]c34)C2)no1 (stereo not given),-1%
17,CC(C)CCNCc1ccc(OCc2cccc(C(=O)Nc3ccccc3)c2)c(I)c1,25%
18,Cc1nc2nc(N)nc(N)c2c(C)c1Cc1c(Cl)cccc1Cl,7%
19,CC(=O)Nc1ccc(C(=O)Nc2cccc(-c3ccc(-c4nc5ccc(C(F)(F)F)cc5[nH]4)cc3)c2)cn1,46%
20,CC1(C)N=C(N)N=C(N)N1OCc1cc2ccccc2cc1CON1C(N)=NC(N)=NC1(C)C,0%

row,Structure (SMILES),inhibition
1,Cc1cccc(CNc2nc(C)cc(NCCC(=O)NCCOc3ccccc3)n2)c1,18%
2,COc1cc2nc(SCCCC#N)n(C3CCCCCC3)c(=N)c2cc1OC,0%
3,COc1ccc(-c2cccc(NC(=O)c3cccc(C#N)c3)c2)cc1CN(C)CCO,28%
4,N#Cc1cccc(CNC(=O)c2cccc(Nc3ccnc4ccc(F)cc34)c2)c1,-1%
5,O=C(c1cc2c(s1)-c1cccc(Cl)c1SC2)N1CCN(c2ccncc2)CC1,45%
6,O=C(Nc1ccc(C(=O)OCC2CCCCC2)cc1)N[C@@H](Cc1ccc(O)cc1)C(=O)NC1CCN(Cc2ccc(O)cc2)C1 (stereo not given in full),6%
7,CCCC/C=C(\Cl)c1ccc(O)c2c1C[C@H]1C[C@H]3[C@H](N(C)C)C(=O)C(C(N)=O)=C(O)[C@@]3(O)C(=O)C1=C2O,16%
8,CCC[C@@H]([C@@H](CC(C)C)C(=O)N[C@@H](CCCNc1nccc(C(F)(F)F)n1)C(=O)Nc1nccs1)N(O)C=O,-4%
9,CCc1cc(NC2CCN(C)CC2)nc(Nc2cccc(OC)c2)n1,22%
10,COCCNCc1cccc(-c2ccc3c(Nc4ccc(F)cc4Cl)ccnc3c2)c1,8%
11,O=C(/C=C/c1ccc(Cl)c(Cl)c1)NCCCCCN1CCC(c2c[nH]c3ccccc23)CC1,33%
12,O=C(C=Cc1ccc(Cl)c(Cl)c1)NCCCCCN1CCCC(CCCNC(=O)c2cccs2)C1 (stereo not given),24%
13,CO/C(=C\C=C\c1cc2cc(Cl)c(Cl)cc2[nH]1)C(=O)NCCCN1CCN(c2cccc(OC)c2)CC1,61% (active)
14,CCOC(=O)NCC(=O)Nc1cccc(-c2cccc(-c3nc4c(C)cccc4[nH]3)c2)c1,14%
15,CCN(CCCN1CCCCC1)c1cc(C)nc(Nc2ccc(C)cc2C)n1,33%
16,COc1ccc2nccc([C@@H](O)CN3CCC(NCCNc4ccccn4)CC3)c2c1,18%
17,CN1CCN(c2ccc(Cl)cc2NC(=O)C2COc3ccccc3O2)CC1 (stereo not given),2%
18,COc1ccc(Nc2nccc(NCCNC(=O)Nc3ccccc3F)n2)cc1,4%
19,Cc1noc(C)c1C(=O)N1CCc2cc3nccc(N4CCN5CCC[C@H]5C4)c3cc21,7%
20,O=C(N1CCN(c2ccc(C(F)(F)F)cc2[N+](=O)[O-])CC1)C(Cl)(Cl)Cl,29%
